Measurements: the supplement of paper PMC3334620
Over roughly 33,000 sequences, “E-score (-0.5 to 0.5)” has its median near -0.021; the highest 2% begin near 0.32. The sample as a whole holds a higher share of the highest values than the screen did.

target: T1, Zap1 (UniProt P47043); assay: PBM E-score (8-mer binding enrichment) (E-score (-0.5 to 0.5)); higher = stronger / more preferred TF binding; conditions: protein concentration: 200 nM; construct: GST-full length
T1 sequence: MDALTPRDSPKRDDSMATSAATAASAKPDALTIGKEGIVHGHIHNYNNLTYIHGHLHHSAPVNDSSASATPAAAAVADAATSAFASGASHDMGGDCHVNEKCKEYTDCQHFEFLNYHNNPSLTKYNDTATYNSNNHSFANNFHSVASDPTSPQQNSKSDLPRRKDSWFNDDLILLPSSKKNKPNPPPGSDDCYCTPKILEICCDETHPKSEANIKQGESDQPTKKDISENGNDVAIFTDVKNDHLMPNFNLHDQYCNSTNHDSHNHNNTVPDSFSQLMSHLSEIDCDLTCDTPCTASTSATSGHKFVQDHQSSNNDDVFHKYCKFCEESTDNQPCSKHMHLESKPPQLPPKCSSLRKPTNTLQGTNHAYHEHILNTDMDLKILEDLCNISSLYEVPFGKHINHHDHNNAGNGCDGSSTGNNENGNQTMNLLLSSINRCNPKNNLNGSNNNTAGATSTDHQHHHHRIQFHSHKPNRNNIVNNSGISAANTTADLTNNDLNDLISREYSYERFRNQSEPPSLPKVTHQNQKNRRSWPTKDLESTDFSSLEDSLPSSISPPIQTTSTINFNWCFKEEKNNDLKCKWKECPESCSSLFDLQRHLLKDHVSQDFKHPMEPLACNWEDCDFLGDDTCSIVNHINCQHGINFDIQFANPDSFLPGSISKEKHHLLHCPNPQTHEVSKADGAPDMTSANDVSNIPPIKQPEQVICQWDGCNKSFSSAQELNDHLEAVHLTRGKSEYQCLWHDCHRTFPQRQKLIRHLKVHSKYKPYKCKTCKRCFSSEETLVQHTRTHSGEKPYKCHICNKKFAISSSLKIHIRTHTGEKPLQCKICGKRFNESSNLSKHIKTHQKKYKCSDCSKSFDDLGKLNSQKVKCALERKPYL
Description: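 Universal 'all 10-mer' protein binding microarrays (Agilent AMADID 015681) probed with GST-tagged S. cerevisiae TFs (full-length or DBD) made by in vitro transcription/translation (PURExpress), about 100-200 nM. Bound TF was detected with fluorescent anti-GST. Each ungapped 8-mer (which stands for itself and its reverse complement) is scored by the PBM enrichment score (E-score), a modified Wilcoxon-Mann-Whitney statistic from -0.5 to +0.5, computed with the Universal PBM Analysis Suite. Scale: above 0.35 generally sequence-specific binding.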

Point of comparison: AAGGGTTC, “PBM E-score” value 0.339. Against it:
- ACACTTAT — lower, -0.101
- AACCTCGA — higher, 0.367
- GACCTCGA — lower, 0.277
- AACCTCGT — lower, 0.322
- CACCTCGA — lower, 0.215
- AACCTCGG — lower, 0.302
- AACCTCGC — lower, 0.295
- GCCACCTA — lower, -0.103
- CAGACAGG — lower, -0.0636
- AGGGGGTG — lower, -0.204
- AAGGGTTG — higher, 0.441
- AGAGGTTG — lower, 0.218
- CAGGGTTC — lower, 0.214
- AAGGGTGC — lower, 0.134
- AGGGGTTC — lower, 0.173
- AAGGGTGG — lower, 0.19
- AGGGGTTG — lower, 0.337
- AAGGGGTG — lower, 0.167
- AAAGGTTC — lower, 0.293
- AAAGGTTG — lower, 0.336
- AAATAGCA — lower, -0.171
- AATAGACG — lower, -0.163
- TCAGTGGA — lower, -0.041
- ATCGAACG — lower, -0.183
- CTCTACGA — lower, -0.0991
- ACCTACCC — lower, 0.316
- CTCCACGC — lower, -0.241
- CTTCTACA — lower, -0.0296
- CCAGGGAC — lower, -0.163
- CATGGTTC — lower, 0.132
- GATGGTAA — lower, 0.171
- AATGGTTA — higher, 0.413
- CATGGTGA — lower, 0.0149
- CATGGTTA — higher, 0.415
- GATGGTTA — higher, 0.392
- AATGGTTC — lower, 0.246
- GATGGTGA — lower, -0.0368
- AATGGTTG — lower, 0.254
- GCCGCACC — lower, 0.0244
- ATTTTGAC — lower, 0.203
- AGCGACCG — lower, -0.13
- CTACCTAG — lower, 0.104
- GCTTTGCC — lower, -0.379
- AGCCTAAG — lower, -0.216
- ATTCACTC — lower, -0.105
- AAGTGCTA — lower, -0.303
- TCCCCTAA — lower, 0.0699
- AGCCCTAA — lower, -0.00909
- GACCCTCA — lower, 0.189
- TACCCTAA — higher, 0.435
- CGCCCTAA — lower, -0.126
- GACCCTAA — higher, 0.433
- GTCCCTAA — lower, 0.109
- CCCCCTAA — lower, -0.277
- AACCCTAA — higher, 0.452
- ATCCCTAA — lower, 0.006
- CACCCTAA — higher, 0.369
- TACCCTCA — lower, 0.312
- CGCCAATC — lower, -0.11
- GTGAATTA — lower, 0.206
- AAAGGACA — lower, 0.177
- AGTAAGAT — lower, -0.0474
- ACCATTTG — lower, 0.221
- AGACGCTA — lower, -0.167
- TGCGCACA — lower, -0.037
- AGCCTTGC — lower, -0.257
- CCCCTTGC — lower, -0.0145
- ACCCTTGG — higher, 0.365
- ACCCTTGA — higher, 0.383
- CCCCTTGA — lower, 0.119
- ATCCTTGG — lower, -0.139
- ACCCTTGC — higher, 0.381
- AGCCTTGG — lower, -0.208
- GCCCTTGA — lower, 0.00462
- CAAGCTCA — lower, -0.197
- AACAGCAA — lower, -0.0172
- CTGGTGAC — lower, -0.0173
- GATACTGC — lower, -0.126
- CAGATTTC — lower, -0.097
- ATAGCGAT — lower, 0.0306
- AAATGGCT — lower, 0.00044
- ACTACCCT — higher, 0.445
- ACTACCCC — lower, 0.215
- AATACCCT — higher, 0.379
- AATACCCA — lower, 0.158
- AATACCCG — lower, 0.177
- ACTACCCA — lower, 0.291
